# Hit rate of the full screen: of about 5,500 compounds, about 2,000 (36%) were called active. Inconclusive results (about 18%) are left out. The list shows a part of the results. Values without a mark were called inactive. No stated cut-off is given here; in the data, active means normalized growth mostly below about 0.91 (no sharp cut-off); inconclusive means no clear call, values can overlap the other calls; inactive means mostly above about 0.92.
# Experiment: chemical genetic growth profiling, strain panel (AID 1159580);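 further: tested at 20 µM; growth read once vehicle control cultures reached saturation at 30 °C; 1 = growth at the plate median or of vehicle wells; lower values mean less growth of the strain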
# Details: S. cerevisiae deletion strains, growth OD
smiles,measurement,setting,value
N=C(N)c1ccc(OCCCCCOc2ccc(C(=N)N)cc2)cc1,normalized growth,"locus YAL013W, strain DEP1, active compounds read low",1
same,normalized growth,"locus YAL021C, strain ccr4, active compounds read low",0.908
same,normalized growth,"locus YAL026C, strain drs2, active compounds read low",0.951
same,normalized growth,"locus YAL030W, strain snc1, active compounds read low",0.935
same,normalized growth,"locus YBL061C, strain skt5, active compounds read low",0.966
same,normalized growth,"locus YBR009C, strain hhf1, active compounds read low",0.952
same,normalized growth,"locus YBR021W, strain FUR4, active compounds read low",1.07
same,normalized growth,"locus YBR023C, strain chs3, active compounds read low",0.986
same,normalized growth,"locus YBR171W, strain sec66, active compounds read low",0.946
same,normalized growth,"locus YBR229C, strain ROT2, active compounds read low",0.978
same,normalized growth,"locus YBR231C, strain swc5, active compounds read low",0.919
same,normalized growth,"locus YBR279W, strain paf1, active compounds read low",0.93 (active)
same,normalized growth,"locus YCL011C, strain gbp2, active compounds read low",0.945
same,normalized growth,"locus YCL016C, strain dcc1, active compounds read low",0.939
same,normalized growth,"locus YCL029C, strain bik1, active compounds read low",0.89 (active)
same,normalized growth,"locus YCL061C, strain MRC1, active compounds read low",0.916 (active)
same,normalized growth,"locus YCL069W, strain vba3, active compounds read low",0.963
same,normalized growth,"locus YCR088W, strain abp1, active compounds read low",0.966
same,normalized growth,"locus YDL005C, strain med2, active compounds read low",0.979
same,normalized growth,"locus YDL035C, strain GPR1, active compounds read low",0.901
same,normalized growth,"locus YDL040C, strain nat1, active compounds read low",0.965
same,normalized growth,"locus YDL074C, strain BRE1, active compounds read low",0.942
same,normalized growth,"locus YDL101C, strain DUN1, active compounds read low",0.989
same,normalized growth,"locus YDL134C, strain PPH21, active compounds read low",0.955
same,normalized growth,"locus YDL185W, strain tfp1, active compounds read low",0.964
same,normalized growth,"locus YDL192W, strain arf1, active compounds read low",0.933
same,normalized growth,"locus YDR001C, strain nth1, active compounds read low",0.974
same,normalized growth,"locus YDR069C, strain doa4, active compounds read low",1
same,normalized growth,"locus YDR101C, strain arx1, active compounds read low",0.875 (active)
same,normalized growth,"locus YDR137W, strain rgp1, active compounds read low",1
same,normalized growth,"locus YDR150W, strain NUM1, active compounds read low",0.989
same,normalized growth,"locus YDR159W, strain sac3, active compounds read low",0.85 (active)
same,normalized growth,"locus YDR162C, strain NBP2, active compounds read low",0.941
same,normalized growth,"locus YDR195W, strain ref2",0.968
same,normalized growth,"locus YDR297W, strain sur2, active compounds read low",0.958
same,normalized growth,"locus YDR318W, strain mcm21, active compounds read low",0.878 (active)
same,normalized growth,"locus YDR334W, strain swr1, active compounds read low",0.958
same,normalized growth,"locus YDR335W, strain msn5, active compounds read low",0.977
same,normalized growth,"locus YDR388W, active compounds read low",0.938
same,normalized growth,"locus YDR392W, strain spt3, active compounds read low",0.808
same,normalized growth,"locus YDR502C, strain sam2, active compounds read low",0.907 (active)
same,normalized growth,"locus YEL003W, strain gim4, active compounds read low",0.929
same,normalized growth,"locus YEL037C, strain rad23, active compounds read low",0.945
same,normalized growth,"locus YEL061C, strain CIN8 (second series), active compounds read low",0.945
same,normalized growth,"locus YEL061C, strain CIN8, active compounds read low",0.965
same,normalized growth,"locus YER015W, strain faa2, active compounds read low",0.922 (active)
same,normalized growth,"locus YER016W, strain bim1, active compounds read low",0.963
same,normalized growth,"locus YER110C, active compounds read low",0.95
same,normalized growth,"locus YER111C, strain swi4, active compounds read low",0.967
same,normalized growth,"locus YER155C, strain BEM2 (second series), active compounds read low",0.874
same,normalized growth,"locus YER155C, strain BEM2, active compounds read low",0.986
same,normalized growth,"locus YER167W, strain BCK2, active compounds read low",0.915
same,normalized growth,"locus YFR010W, strain ubp6, active compounds read low",0.954
same,normalized growth,"locus YGL078C, strain dbp3, active compounds read low",0.929
same,normalized growth,"locus YGL086W, strain mad1, active compounds read low",0.874 (active)
same,normalized growth,"locus YGL167C, strain pmr1, active compounds read low",0.974
same,normalized growth,"locus YGL173C, strain kem1, active compounds read low",0.865 (active)
same,normalized growth,"locus YGL227W, strain vid30, active compounds read low",0.984
same,normalized growth,"locus YGL240W, strain doc1, active compounds read low",0.991
same,normalized growth,"locus YGL248W, strain PDE1, active compounds read low",0.964
same,normalized growth,"locus YGL253W, strain hxk2, active compounds read low",0.8 (active)
same,normalized growth,"locus YGR078C, strain PAC10, active compounds read low",0.947
same,normalized growth,"locus YGR135W, strain pre9, active compounds read low",0.937
same,normalized growth,"locus YGR229C, strain SMI1, active compounds read low",0.929
same,normalized growth,"locus YGR252W, strain gcn5, active compounds read low",0.819
same,normalized growth,"locus YHR013C, strain ard1, active compounds read low",1.09
same,normalized growth,"locus YHR027C, strain rpn1, active compounds read low",0.946
same,normalized growth,"locus YHR030C, strain SLT2, active compounds read low",0.974
same,normalized growth,"locus YHR079C, strain IRE1 (second series), active compounds read low",0.888 (active)
same,normalized growth,"locus YHR094C, strain hxt1, active compounds read low",0.94
same,normalized growth,"locus YHR129C, strain ARP1, active compounds read low",0.968
same,normalized growth,"locus YHR142W, strain chs7, active compounds read low",0.972
same,normalized growth,"locus YHR200W, strain rpn10, active compounds read low",0.871 (active)
same,normalized growth,"locus YIL066C, strain RNR3, active compounds read low",0.917
same,normalized growth,"locus YIL073C, strain SPO22, active compounds read low",0.675
same,normalized growth,"locus YIL125W, strain kgd1, active compounds read low",0.903 (active)
same,normalized growth,"locus YIR030C, strain dcg1, active compounds read low",0.93
same,normalized growth,"locus YJL092W, strain hpr5, active compounds read low",0.919
same,normalized growth,"locus YJL095W, strain BCK1 (second series), active compounds read low",0.959
same,normalized growth,"locus YJL095W, strain BCK1, active compounds read low",0.892
same,normalized growth,"locus YJL115W, strain asf1, active compounds read low",0.923
same,normalized growth,"locus YJL129C, strain trk1, active compounds read low",0.995
same,normalized growth,"locus YJL134W, strain LCB3, active compounds read low",0.967
same,normalized growth,"locus YJL154C, strain vps35, active compounds read low",0.989
same,normalized growth,"locus YJL164C, strain tpk1, active compounds read low",0.974
same,normalized growth,"locus YJL166W, strain qcr8, active compounds read low",0.978
same,normalized growth,"locus YJL168C, strain set2, active compounds read low",0.925 (active)
same,normalized growth,"locus YJL187C, strain SWE1 (second series), active compounds read low",0.929
